From PubChem
AMA1-RON2 inh – disrupts binding of P. falciparum AMA1 to RON2; 360,000 tested, 0.2% active; AlphaScreen AMA1-biotinylated RON2 peptide binding; AID 720542; Potency, µM (doses to about 58.2 µM), without a hit: at the top dose activity change, negative = inhibition, hits mostly inhibitors;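 also: potency is read from the fitted curve at half-maximal effect; 0% = vehicle wells and -100% = peptide control; nearly all actives have a fitted effect of over 45% in size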
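AMA1 (3D7) with his tag at 25 nM final met compounds first, then biotinylated RON2 peptide at 25 nM; detection used donor plus acceptor beads, 10 µg/mL apiece, read by AlphaScreen after 30 min at room temperature.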
Pf growth 96h – inhibits malaria parasite growth, 96 h | P. falciparum luciferase reporter growth, 96 h | Potency, µM (top dose mostly 28.7 µM), for the others: at the highest dose activity change, negative = inhibition, usual class: inhibitors | 320,000 tested, 6.9% active | AID 504834; also: potency is read from the fitted curve at half-maximal effect; % is scaled to controls: 0 for no effect and ±100 for the full control effect
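Luminescence readout: decreased luciferase signal marks inhibited growth of reporter-expressing P. falciparum in infected red cells (2% hematocrit, 0.05% parasitemia final), exposed to compound two generations (96 h, 37 C, 5% CO2).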
CHX counter – counter-screen hit for Shiga toxin inhibitors, cycloheximide; cell reporter, cycloheximide protein synthesis inhibition counterscreen; max response, %; 300,000 tested, 12% active; in the data active = max response mostly above about 13%, no sharp cut-off; inactive = mostly below about 14%; also: read at 38.3 µM for the half of the compounds with a filed dose; 0% is about no effect
SARS PLP yeast – inhibitors of SARS-CoV papain-like protease in yeast. Potency, µM (titrated, usually from 32.9 µM), for inactives: at the top dose activity, positive = growth rescue, actives largely listed as activators. 330,000 tested, 0.19% active. S. cerevisiae expressing SARS-CoV PLpro, growth rescue; calls by dose curve; also: potency is read from the fitted curve at half-maximal effect; 0% is about no effect; nearly all actives have a fitted effect of over 55% in size
Pf growth 48h – P. falciparum growth inhibition at 48 hours (one generation) | P. falciparum luciferase growth in erythrocytes, 48 h | Potency, µM (top dose mostly 28.7 µM), for inactives: top-dose activity change, negative = inhibition, usual class: inhibitors | 310,000 tested, 5.9% active; also: potency is read from the fitted curve at half-maximal effect; % is scaled to controls: 0 for no effect and ±100 for the full control effect
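Firefly luciferase activity from engineered P. falciparum reports growth; inhibitors lower the luminescent signal. Cultures contained 2% hematocrit erythrocytes at 0.1% final parasitemia.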
Shiga inhibitor – blocks Shiga toxin action in Vero cells. AID 2315. inhibition, % at 38.7 µM. 290,000 tested, 9.2% active. Vero cells, Shiga toxin protein synthesis inhibition reporter; in the data active = inhibition mostly above about 28%, no sharp cut-off; inactive = mostly below about 43%; also: 0% is about no effect
An asterisk follows results filed as active; ? = inconclusive; nt = no result shown; [ ] = remark or other dose. The list is not random: actives were taken first. Their share in the collection is about 19%. Unless noted, calls follow the shape of the dose curve; as a rule, active = well fitted curve in the direction sought with a large enough effect; inconclusive = small, poorly fitted or top-dose-only effect, or another doubt; inactive = no such curve, though single readings can be large; an effect the other way counts as inactive or inconclusive.

SMILES	AMA1-RON2 inh	Pf growth 96h	CHX counter	SARS PLP yeast	Pf growth 48h	Shiga inhibitor
COc1ccc(NC(=S)Nc2cccc(Cl)c2)cc1OC	11%	?	-2	0%	4%	-7
Nc1ccc(Nc2ccccc2)c(Cl)c1	-19%	nt	27*	-12%	74%	52*
Cc1cc(OCC(=O)Nc2ccccc2N2CCCCC2)ccc1C(C)C	9%	10µM*	nt	-1%	?	nt
Cc1ccsc1C(=O)OC(C)C(=O)NC1CCCCC1C (centres undefined)	-12%	6%	nt	0%	-11%	nt
O=C(COC(=O)c1cc([N+](=O)[O-])ccc1N1CCOCC1)c1ccccc1Cl	-9%	16%	1	19%	15%	-5
O=C(c1cccs1)N1CCc2c([nH]c3ccccc23)C1c1ccccn1 (centres undefined)	1%	33%	-4	0%	?	-3
CCc1cccc(CC)c1NC(=O)CSc1nnc(C(C)C)n1CC	-11%	?	-6	2%	17%	-4
Cc1ccc(C2=NC(C)(C)N=C2SCC(=O)Nc2ccc(Cl)cc2)cc1	-10%	4.1µM*	0	-46%	nt	4
CCn1nc(C)c([N+](=O)[O-])c1C(=O)NNC(=O)c1ccc(Cl)cc1	70%	11%	-3	1%	4%	-8
O=C1NC(=O)C(c2ccccc2)(C2CCCC2)N1 (centres undefined)	5%	nt	nt	nt	nt	nt
Cc1ccc(NS(=O)(=O)c2csc(C(N)=O)c2)cc1C	9%	34%	2	1%	?	-5
CCOC(=O)c1sc(NC(=O)c2c(C)nn(Cc3ccccc3)c2C)cc1C	-12%	1%	10	-3%	9.3µM*	37
CCSc1nnc(NC(=O)c2csc3c2CCC(C)C3)s1 (centres undefined)	2%	nt	0	-5%	7%	-7
CCCCCC(=O)c1ccc(O)cc1O	0%	18%	32*	-17%	7%	49*
CC(C)C[C@@]12C(=O)N(c3cccc(F)c3)C(=O)N1[C@H](c1ccc(Cl)cc1)[C@@H]1C(=O)N(C3CCCCC3)C(=O)[C@@H]12	-3%	4.7µM*	nt	4%	2.9µM*	nt
CCCOc1ncnc2c1[nH]c1ccc(OC)cc12	4%	300%	49*	-1%	203%	68*
CC(=O)N=C1SC2CS(=O)(=O)CC2N1c1ccc(-c2nc3ccc(C)cc3s2)cc1 (centres undefined)	nt	165%	18*	8%	89%	54*
C#CCOCCOCCOCCNc1nc(N2CCN(C(=O)Cn3cc(CCCN=C(N)N)nn3)CC2)nc(N2CCN(C(=O)[C@H]([C@@H](C)O)n3cc(CCCCN)nn3)CC2)n1	-7%	10µM*	nt	-8%	0%	nt
Cc1csc(N2CCc3ccccc32)n1	-4%	32%	23*	-2%	14%	27
CCC(=O)N1CCc2cc(Br)cc(S(=O)(=O)N3CCC(C(=O)NC(C)(C)C)CC3)c21	15%	34%	-4	-1%	?	-2
C[C@@H]1CN([C@H](C)CO)C(=O)CCCn2cc(nn2)CO[C@H]1CN(C)C(=O)Nc1cccc(Oc2ccccn2)c1	14%	nt	nt	nt	nt	nt
N=C1SCC(=O)N1c1ccc(Cl)cc1	0%	?	-4	6%	5%	-7
COc1ccccc1Nc1nnc(SCC(=O)NC(=O)Nc2ccc3c(c2)OCCO3)s1	6%	-13%	14	6%	-1%	29
CCN(CC)CCCNC(=O)C1c2ccccc2Oc2ccccc21	0%	-3%[5.75 µM]	-3	-2%	-1%	1
Cc1cccc(OCC(=O)NCc2nc(-c3ccccc3)no2)c1	-4%	?	0	-12%	-1%	1
SMILES	AMA1-RON2 inh	Pf growth 96h	CHX counter	SARS PLP yeast	Pf growth 48h	Shiga inhibitor
COc1ccc(NC(=O)c2nc3ccccc3s2)cc1	14%	274%	91*	-15%	0%	25*
C/C(CC(=O)Nc1cc(C)ccn1)=N\NC(=O)c1cccc(C)c1O	77%	-9%	26*	-9%	?	69*
Cc1ccc(S(=O)(=O)N2CCC(Oc3cccc(C(F)(F)F)c3)CC2)cc1	9%	2.3µM*	-9	-1%	2%	-4
COc1ccccc1C(=O)COC(=O)c1cc([N+](=O)[O-])ccc1N1CCOCC1	-13%	?	nt	-3%	4.7µM*	nt
Oc1cccc2ccc(/C=C/c3ccccc3Br)nc12	42%	?	62*	-6%	0%	83*
Cc1ccnc(N/C=C(\C#N)c2nc(-c3cccc(Br)c3)cs2)c1	-10%	2.9µM*	15*	-10%	12µM*	22
O=C(Nc1nc(-c2ccccn2)cs1)c1cccc(S(=O)(=O)N2CCOCC2)c1	-48%	?	nt	-1%	1µM*	nt
CC(=O)N1N=C(c2c(-c3ccccc3)c3cc(C)ccc3[nH]c2=O)CC1c1ccco1 (centres undefined)	2%[11.6 µM]	5.2µM*	-5	-6%	15µM*	-10
Cc1ccccc1CS(=O)(=O)Cc1ccc(C(=O)NC2CCCCC2)o1	-8%	?	-3	4%	8%	-7
CC(=O)c1cc(C#N)c(SCc2ccccn2)nc1C	12%	124%	47*	-1%	122%	68*
COCCNc1ncnc2c1[nH]c1ccccc12	-10%	-3%	6	0%	-1%	9
O=C(C[n+]1ccc(C(=O)N/N=C/c2ccc(OCc3ccccc3)cc2)cc1)c1ccccc1	0%	?	54*	-6%	nt	62*
O=C(O)CCC(NS(=O)(=O)c1ccc(-c2ccccc2)cc1)C(=O)O (centres undefined)	-14%	?	-2	1%	nt	-12
CN(C)/C=C/C(=O)c1ccc2noc(-c3cccc(F)c3)c2c1	0%	?	1	-4%	-11%	-3
Cc1ccc(N=c2c([N+](=O)[O-])nn(-c3ccc(Cl)cc3)n2O)cc1C	-15%	0.83µM*	18	-3%	12µM*	26
CC(=O)Nc1cccc(NC(=O)CSc2nnc(Cc3cccn3C)n2-c2ccc(C)cc2)c1	31%	4.1µM*	1	2%	?	4
COc1ccc(-n2nc3ccc(NS(C)(=O)=O)cc3n2)cc1Cl	-18%	26%	9.6*	1%	55%	35*
C=CCn1c(C)cc(C(=O)Cn2nc(C(=O)O)c3ccccc3c2=O)c1C	-9%	116%	32*	0%	141%	56*
CC(OC(=O)c1ccc(F)c(S(=O)(=O)N2CCOCC2)c1)C(=O)NC1CCCC1 (centres undefined)	-12%	2%	nt	4%	4%	nt
S=C(NCCN1CCOCC1)Nc1ccc(-c2nc3ccccc3[nH]2)cc1	2%	?	28*	-3%	?	177*
Cc1nc(-c2cc(-c3ccc(Cl)cc3)no2)cs1	-4%	366%	52*	-2%	285%	83*
